In PubChem BioAssay (NCATS):
Inconclusive results are not listed. Activity calls are given as the source filed them. Calls follow the shape of the dose curve; as a rule, active = well fitted curve in the direction sought with a large enough effect; inconclusive = small, poorly fitted or top-dose-only effect, or another doubt; inactive = no such curve, though single readings can be large; an effect the other way counts as inactive or inconclusive.

Columns and labels:
[1] = target: Glutathione peroxidase 1 (Homo sapiens) (UniProt P07203); assay: Primary qHTS Assay for Inhibitors of Recombinant Selenoprotein Glutathione Peroxidase 1 (GPX1) (AID 1845191); also: nearly all actives have a fitted effect of over 65% in size; as to activity, negative = inhibition: % is scaled to controls: 0 for no effect and ±100 for the full control effect
Glutathione peroxidase 1 (Homo sapiens), sequence (P07203 whole entry, looked up): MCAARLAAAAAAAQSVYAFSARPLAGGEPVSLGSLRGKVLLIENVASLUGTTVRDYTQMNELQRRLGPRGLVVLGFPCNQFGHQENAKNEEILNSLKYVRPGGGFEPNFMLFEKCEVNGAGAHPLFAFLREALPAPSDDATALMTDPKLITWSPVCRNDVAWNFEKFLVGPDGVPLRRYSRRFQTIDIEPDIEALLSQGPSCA
How it was run: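 GR-coupled readout: NADPH consumption tracked by fluorescence, ex 340/em 450 nm, at t=0 and after 15 min at RT. Final mix 10 nM GPX1, 1 mM GSH, 0.5 mM CHP, 0.5 mM NADPH, 100 nM GR, 0.01% BSA, following 30 min enzyme–compound preincubation.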

[2] = target: Phospholipid hydroperoxide glutathione peroxidase GPX4 (Homo sapiens) (UniProt P36969); assay: Primary qHTS Assay for Inhibitors of Recombinant Selenoprotein Glutathione Peroxidase 4 (GPX4) (AID 1845192); also: nearly all actives have a fitted effect of over 65% in size; as to activity change, negative = inhibition: series mostly up to about 50 µM; % is scaled to controls: 0 for no effect and ±100 for the full control effect
Phospholipid hydroperoxide glutathione peroxidase GPX4 (Homo sapiens), sequence (P36969 whole entry, looked up): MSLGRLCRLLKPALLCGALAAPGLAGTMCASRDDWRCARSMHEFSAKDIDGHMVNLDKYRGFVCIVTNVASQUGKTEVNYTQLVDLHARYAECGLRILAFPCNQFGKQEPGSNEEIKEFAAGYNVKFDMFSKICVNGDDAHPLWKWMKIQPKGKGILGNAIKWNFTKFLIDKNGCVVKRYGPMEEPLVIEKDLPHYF
How it was run: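 Steps: GPX4 plus compound, 30 min RT; add GR/GSH/NADPH master mix; start with cumene hydroperoxide; read 340/450 nm fluorescence at 0 and 15 min. Finals were 200 nM GPX4, 1 mM GSH, 0.5 mM CHP, 0.5 mM NADPH, 100 nM GR.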

[3] = target: Luciferin 4-monooxygenase (Photinus pyralis) (UniProt P08659); assay: Primary firefly luciferase (FLuc) qHTS assay for identification of artifact compounds. (AID 1845220); also: nearly all actives have a fitted effect of over 60% in size;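 as to activity change, negative = inhibition: series mostly up to about 54 µM; plate controls were DMSO vehicle for no effect and no enzyme for full effect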
How it was run: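 D-luciferin and ATP (10 uM each, final) in Tris acetate buffer pH 7.6 were incubated with compounds for 15 min at room temperature. The reaction was started with 10 nM Photinus pyralis luciferase and luminescence read after 5 min. Percent inhibition was fitted to a 4-parameter Hill equation.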

[4] = tested on: Nanoluciferase (engineered Oplophorus gracilirostris luciferase); assay: Primary Nanoluciferase (NLuc) qHTS assay for identification of artifact compounds. (AID 1845222);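 also: series mostly up to about 54 µM; 0% = DMSO and -100% = no enzyme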
How it was run: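 Diluted conditioned medium from NLuc-expressing S16 cells treated with compounds for 15 min at room temperature, then Nano-Glo substrate added; luminescence read after 5 min. Percent inhibition versus no-enzyme and DMSO controls fitted to 4-parameter Hill equation.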

[5] = Primary redox qHTS assay for identification of artifact compounds. (AID 1845223);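 also: 0% = DMSO and 100% = reference compound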
How it was run: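 Redox-cycling detection via DTT (250 uM final) oxidation coupled to Amplex Red (25 uM)/HRP (250 mU/mL) in HBSS. 15 min preincubation plus 30 min after DTT, room temperature. Ex/Em 525/598 nm; 4-parameter Hill fit against DMSO and 10 uM DA3003.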

CC1(CCC(=O)O)C(=O)C=CC23CC4CC(OC4(C)C2O)C13 (centres undefined)
inactive: Potency [1] | Potency [2] | Potency [3] | Potency [4] | Potency [5]

CN1C(=O)c2ccccc2NC(=O)[C@]12O[C@@H]2c1cccc(O)c1
inactive: Potency [1] | Potency [2] | Potency [3] | Potency [4] | Potency [5]

C[C@@H]1C(=O)O[C@H]2CC34[C@H]5C[C@@H](C(C)(C)C)C36[C@@H](OC(=O)[C@@H]6O)OC4(C(=O)O5)[C@]21O (some centres undefined)
inactive: Potency [1] | Potency [2] | Potency [3] | Potency [4] | Potency [5]

Cc1cc(O)c(C(C)C)cc1O[C@@H]1O[C@H](CO)[C@@H](O)[C@H](O)[C@H]1O
inactive: Potency [1] | Potency [2] | Potency [3] | Potency [4] | Potency [5]

CC(/C=C/[C@]1(O)[C@@]2(C)CO[C@@]1(C)C[C@@H](O)C2)=C\C(=O)O[C@@H]1O[C@H](CO)[C@@H](O)[C@H](O)[C@H]1O
inactive: Potency [1] | Potency [2] | Potency [3] | Potency [4] | Potency [5]

CC(=O)NC(CCC(=O)O)C(=O)NCCc1ccc(O)cc1 (centres undefined)
inactive: Potency [1] | Potency [2] | Potency [3] | Potency [4] | Potency [5]

C=C1CCC2C(C)(C)CC(=O)CC2(C)C1CCC(C)CCOC(C)=O (centres undefined)
inactive: Potency [1] | Potency [2] | Potency [3] | Potency [5]

CC1=C2C3OC(=O)C(C)C3(O)CCC2(C)CCC1=O (centres undefined)
inactive: Potency [1] | Potency [2] | Potency [3] | Potency [4] | Potency [5]

CC1CCC23COC(=O)C2=CC(O)CC3C1(C)CCC1=CC(=O)OC1O (centres undefined)
inactive: Potency [1] | Potency [2] | Potency [3] | Potency [4] | Potency [5]

O=C(O)CCc1cc2ccoc2cc1O[C@@H]1O[C@H](CO[C@@H]2OC[C@](O)(CO)[C@H]2O)[C@@H](O)[C@H](O)[C@H]1O
inactive: Potency [1] | Potency [2] | Potency [3] | Potency [4] | Potency [5]

CCC(C)(O)C(O)C(=O)OCc1ccc(O[C@@H]2O[C@H](CO)[C@@H](O)[C@H](O)[C@H]2O)c(OC)c1 (some centres undefined)
inactive: Potency [1] | Potency [2] | Potency [3] | Potency [4] | Potency [5]

O=C(/C=C/c1ccc(O)cc1)O[C@H]1[C@@H]2C=CO[C@@H](O[C@@H]3O[C@H](CO)[C@@H](O)[C@H](O)[C@H]3O)[C@@H]2[C@@]2(CO)O[C@@H]12
inactive: Potency [1] | Potency [2] | Potency [3] | Potency [4] | Potency [5]

C/C=C(\C)C(=O)OC[C@H]1O[C@H](O[C@H]2O[C@H](CO)[C@@H](OC(=O)/C(C)=C/C)[C@H](O)[C@H]2O[C@@H]2O[C@H](CO)[C@@H](O)[C@H](O)[C@H]2O)[C@H](O[C@@H]2O[C@H](CO)[C@@H](O)[C@H](O)[C@H]2O)[C@@H](O)[C@@H]1O
inactive: Potency [1] | Potency [2] | activity change, negative = inhibition [3] 1.93% [at 11.6 µM] | activity, negative = inhibition [4] 0% [at 11.6 µM] | redox activity (% of DA3003) [5] 3.6% [at 11.5 µM]

COc1ccc(C2=CC(=O)OC2Cc2ccc(O)cc2)c(O)c1 (centres undefined)
inactive: Potency [1] | Potency [2] | Potency [3] | Potency [4] | Potency [5]

C=CCc1ccc(O[C@@H]2O[C@H](CO[C@@H]3O[C@@H](C)[C@H](O)[C@@H](O)[C@H]3O)[C@@H](O)[C@H](O)[C@H]2O)cc1
inactive: Potency [1] | Potency [2] | Potency [3] | Potency [4] | Potency [5]

COc1c(C)c2c(c(O)c1C/C=C(\C)CC/C=C(\C)CCC(=O)O)C(=O)OC2
inactive: Potency [1] | Potency [2] | Potency [3] | Potency [4] | Potency [5]

COc1ccccc1[C@@H]1C2=C(CC(C)(C)CC2=O)Nc2n[nH]c(C(F)(F)F)c21
inactive: Potency [1] | Potency [2] | Potency [3] | Potency [4] | Potency [5]

C[C@H]1[C@H](C)CC[C@]2(C(=O)O)CC[C@]3(C(=O)O)C(=CCC4[C@@]5(C)CC[C@H](O[C@@H]6O[C@H](C)[C@@H](O)[C@H](O)[C@H]6O)C(C)(C)C5CC[C@]43C)[C@H]12 (some centres undefined)
inactive: Potency [1] | Potency [2] | Potency [3] | Potency [4] | Potency [5]

CC1CCC(=O)CC(O)C(O)CC(=O)O1 (centres undefined)
inactive: Potency [1] | Potency [2] | Potency [3] | Potency [4] | Potency [5]

COc1ccc2c(c1)OC[C@]1(O)c3cc4c(cc3O[C@H]21)OCO4
inactive: Potency [1] | Potency [2] | Potency [3] | Potency [4] | Potency [5]

COc1cc2c(cc1O)C1(OC)Cc3ccc4c(c3C1N(C)CC2)OCO4 (centres undefined)
inactive: Potency [1] | Potency [2] | Potency [3] | Potency [4] | Potency [5]

Cc1cc(N2CCCCC2)nc2ccccc12
inactive: Potency [1] | Potency [2] | Potency [3] | Potency [4] | Potency [5]

CCOC(=O)c1c(C)nn(-c2cccc([N+](=O)[O-])c2)c1C
inactive: Potency [1] | Potency [2] | Potency [3] | Potency [4] | Potency [5]

O=c1c2cccnc2n(-c2cccc([N+](=O)[O-])c2)c(=O)n1Cc1ccncc1
inactive: Potency [1] | Potency [2] | Potency [3] | Potency [4] | Potency [5]

CC(=O)N(O)CCCCCN1C(=O)CCC1=O
inactive: Potency [1] | Potency [2] | Potency [3] | Potency [4] | Potency [5]
